We go through 14 compounds from paper PMC11062922 (Nature Chemical Biology, 2023).

What all share (set-up): species or system human, MV4-11 + K-562 + COLO205 + SK-N-BE2 + OVCAR-8
One assay deals with FLT3. The conditions noted are these: compound concentrations: 100 nM and 1000 nM (sheet 'Samples').
In assay [1] the test system is JAK1(JH2domain-pseudokinase). To be noted: compound concentrations: 100 nM and 1000 nM (sheet 'Samples').
The test system of the next assay is MLK1. The conditions noted are these: compound concentrations: 100 nM and 1000 nM (sheet 'Samples').
In assay [2] the test system is RSK1(Kin.Dom.1-N-terminal). The conditions noted are these: compound concentrations: 100 nM and 1000 nM (sheet 'Samples').
The test system of a further assay is PSMC4. To be noted: read-out: apparent Kd; compound concentrations: 100 nM and 1000 nM (sheet 'Samples'), CATDS: 0.17422831247088; n = 1.
The subject of the next assay is FN3KRP. The conditions noted are these: read-out: apparent Kd; compound concentrations: 100 nM and 1000 nM (sheet 'Samples'), CATDS: 2.5837856545343801E-2; n = 1.
In another assay the test system is AGPS. The conditions noted are these: read-out: apparent Kd; compound concentrations: 100 nM and 1000 nM (sheet 'Samples'), CATDS: 9.2169061942303496E-2; n = 1.
In another assay the test system is SNRNP200. The conditions noted are these: read-out: apparent Kd; compound concentrations: 100 nM and 1000 nM (sheet 'Samples'), CATDS: 1.8625825044313801E-2; n = 1.
For another assay, the system named is ACLY. The conditions noted are these: read-out: apparent Kd; compound concentrations: 100 nM and 1000 nM (sheet 'Samples'), CATDS: 2.7002269039485799E-2; n = 1.
In a further assay the test system is GARS. The conditions noted are these: read-out: apparent Kd; compound concentrations: 100 nM and 1000 nM (sheet 'Samples'), CATDS: 2.4594129373340799E-2; n = 1.
In the next assay the test system is PFKP. The conditions noted are these: read-out: apparent Kd; compound concentrations: 100 nM and 1000 nM (sheet 'Samples'), CATDS: 2.5253779658022699E-2; n = 1.
The subject of another assay is TTN. To be noted: read-out: apparent Kd; compound concentrations: 100 nM and 1000 nM (sheet 'Samples'), CATDS: 1.2755516587496201E-2; n = 1.
The subject of the next assay is CLK3. To be noted: read-out: apparent Kd; compound concentrations: 100 nM and 1000 nM (sheet 'Samples'), CATDS: 3.87460825135853E-2; n = 1.
Another assay deals with SMG1. To be noted: read-out: apparent Kd; compound concentrations:100 nM and 1000 nM (sheet 'Samples'); n = 1.
A further assay deals with ACVRL1. The conditions noted are these: read-out: apparent Kd; compound concentrations: 100 nM and 1000 nM (sheet 'Samples'), CATDS: 0.20940846784164599; n = 1.
Another assay relates to MAP4K4. To be noted: read-out: apparent Kd; compound concentrations: 100 nM and 1000 nM (sheet 'Samples'), CATDS: 1.6227318274317299E-2; n = 1.
A further assay deals with PSMC3. The conditions noted are these: read-out: apparent Kd; compound concentrations: 100 nM and 1000 nM (sheet 'Samples'), CATDS: 3.1956932095177297E-2; n = 1.
The subject of the next assay is RAB14. To be noted: read-out: apparent Kd; compound concentrations: 100 nM and 1000 nM (sheet 'Samples'), CATDS: 3.92328124697153E-2; n = 1.
Another assay has as its system SLC25A6;SLC25A4. The conditions noted are these: read-out: apparent Kd; compound concentrations: 100 nM and 1000 nM (sheet 'Samples'), CATDS: 2.6658773348472799E-2; n = 1.
The test system of a further assay is SMC2. The conditions noted are these: read-out: apparent Kd; compound concentrations: 100 nM and 1000 nM (sheet 'Samples'), CATDS: 2.55109529885677E-2; n = 1.
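Wherever Kinobeads Data is given: kinobeads ε competition pulldown from cell lysate, compound preincubated 45 min at 4 °C, bound kinases quantified by LC–MS/MS relative to DMSO control.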

Consider `COc1cc(Nc2ncc3c(C)nc(-c4cc5ccccc5[nH]4)n3n2)cc(OC)c1OC` [GW869516X], for which the “Kinobeads Data” value (with FLT3; in assay [1]; with MLK1; in assay [2]) was “no target” each time.
For `O=C1NC(=O)/C(=C/c2ccc3ncccc3c2)S1` [RO4603632-000], the potency estimated from few doses with PSMC4 was 1.73 µM.
In the case of `CCN(CC)Cc1ccc(Nc2nccc(-c3cnn4ncccc34)n2)cc1` [GW780056X], the potency estimated from few doses in the assay on FN3KRP is 0.618 µM.
On to `COc1ccc(-c2cc3c(N)ncnc3o2)cc1` [GW642138X], for which the potency estimated from few doses with AGPS is 2.18 µM.
`COc1cc(Nc2nccc(-c3cnn4ncccc34)n2)cc(OC)c1` [GW801372X]: in the assay on SNRNP200, the potency estimated from few doses was 1.54 µM.
Regarding `Cl.Cl.NC(CNC(=O)c1cc(Br)c(-c2ccnc3[nH]ccc23)s1)c1ccccc1.NC(CNC(=O)c1cc(Br)c(-c2ccnc3[nH]ccc23)s1)c1ccccc1` (centres unmarked) [GSK1322949A], the potency estimated from few doses with ACLY was 1.57 µM; in the assay on GARS, 2.03 µM; in the assay on PFKP, 1.88 µM.
For the compound `CCn1c(-c2cccnc2O)nc2cnccc21` [SB-736715], the potency estimated from few doses in the assay with TTN is 1.87 µM.
Regarding `NCC(NC(=O)c1cc(-c2cn[nH]c2)c(-c2ccnc3[nH]ccc23)s1)c1ccccc1.NCC(NC(=O)c1cc(-c2cn[nH]c2)c(-c2ccnc3[nH]ccc23)s1)c1ccccc1.O=C(O)C(F)(F)F.O=C(O)C(F)(F)F` (centres unmarked) [GSK1325775A], in the assay on CLK3, the potency estimated from few doses was 0.907 µM.
Take `CC(=O)N[C@@H](Cc1ccc(OP(=O)(O)O)cc1)C(=O)N[C@H]1CCC(=O)N2CCC[C@@H](C(=O)NCc3ccc(Cl)cc3)N2C1=O` [RO0325308-000]: the potency estimated from few doses in the assay with SMG1 was 0.121 µM.
In the case of `FC(F)(F)c1ccc(-c2ncn(CCCN3CCOCC3)c2-c2ccncc2)cc1` [SB-217780], the potency estimated from few doses in the assay on ACVRL1 was 1.63 µM.
Regarding `NS(=O)(=O)c1ccc(NC=C2C(=O)Nc3ccc4ncsc4c32)cc1` [GW589933X], the potency estimated from few doses in the assay on MAP4K4 was 2.14 µM.
With `Cn1cc(C2=C(c3ccc(OC[C@@H](O)CO)cc3)C(=O)NC2=O)c2ccccc21` [RO3208546-000], the potency estimated from few doses in the assay with PSMC3 is 2.09 µM.
On to `COc1ccc(Nc2nccc(NCCNC(=O)Nc3cc(C)ccc3C)n2)cc1` [GSK1379899A], for which the potency estimated from few doses in the assay on RAB14 was 2.28 µM.
For the compound `CCC(CC)(CC)n1cnc2c(N)ncnc21` [SKF-97620], the potency estimated from few doses is 1.43 µM with SLC25A6;SLC25A4 and 1.64 µM in the assay on SMC2.
